TGFb inhibitor: qHTS for Inhibitors of TGF-b | HepG2 CAGA-GFP TGF-b/SMAD3 reporter, GFP fluorescence, 18 h; TGF-beta stimulated, 500 pg/mL final | Potency, µM (highest dose often 46.1 µM), most hits filed as inhibitors | 410,000 tested, 1.2% active; further: nearly all actives have a fitted effect of over 65% in size
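HEPG2 CAGA-GFP, 1000 cells/well; 2 h settle, 37 C; cpd via pin tool; TGF-b 500 pg/mL final; 18 h, 37 C; GFP imaging ex488/em500-530; %Activity normalised to -TGF-b and +DMSO controls; CRC fit, curve class.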
S2 tox: Viability Counterscreen for Primary qHTS for Inhibitors of ATXN expression; Potency, µM (top dose mostly 56.7 µM), usual class: cytotoxic; 400,000 tested, 0.49% active; S2 cells (HEK-293 line with an ATXN2-luciferase reporter) viability, CellTiter-Fluor protease fluorescence, 24 h; further: nearly all actives have a fitted effect of over 40% in size
ATXN2 expr inh: Primary qHTS for Inhibitors of ATXN expression | HEK-293 ATXN2-luciferase reporter, luminescence, 24 h | Potency, µM (titrated, usually from 57 µM), most hits filed as inhibitors | 360,000 tested, 0.72% active | AID 1745845, 2022; further: nearly all actives have a fitted effect of over 55% in size
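qHTS (up to 57 uM final) was run with 24 h compound exposure of reporter cells at 37 °C. Each well was multiplexed: SteadyGlo luminescence measured ATXN2-luciferase expression after a fluorogenic Gly-Phe-AFC viability readout (25 uM final).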
HepG2 viability: qHTS for Inhibitors of TGF-b: Cytotox Counterscreen; 410,000 tested, 0.76% active; HepG2 CAGA-GFP viability, ATP luminescence, 18 h; Potency, µM (highest dose often 46.1 µM), usual class: cytotoxic
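CellTiter-Glo luminescence gave cytotoxicity after 18 hours at 37 degrees C. The cells were HepG2 CAGA-GFP in 1% FBS DMEM, stimulated with 500 pg/mL TGF-beta after compound addition. %Activity was normalised to no-cell wells (complete cell-killing) and DMSO (no toxicity), and curves were fitted and classified.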
ALOX12 inh: Primary qHTS assay for inhibitors of human arachidonate 12S-lipoxygenase (ALOX12): Round 2; Polyunsaturated fatty acid lipoxygenase ALOX12 (Homo sapiens), P18054; purified 12hLO, xylenol orange hydroperoxide absorbance; Potency, µM (top dose mostly 108 µM), usual class: inhibitors; 580,000 tested, 1.1% active; AID 1671190, 2021
Target sequence (P18054 whole entry, looked up): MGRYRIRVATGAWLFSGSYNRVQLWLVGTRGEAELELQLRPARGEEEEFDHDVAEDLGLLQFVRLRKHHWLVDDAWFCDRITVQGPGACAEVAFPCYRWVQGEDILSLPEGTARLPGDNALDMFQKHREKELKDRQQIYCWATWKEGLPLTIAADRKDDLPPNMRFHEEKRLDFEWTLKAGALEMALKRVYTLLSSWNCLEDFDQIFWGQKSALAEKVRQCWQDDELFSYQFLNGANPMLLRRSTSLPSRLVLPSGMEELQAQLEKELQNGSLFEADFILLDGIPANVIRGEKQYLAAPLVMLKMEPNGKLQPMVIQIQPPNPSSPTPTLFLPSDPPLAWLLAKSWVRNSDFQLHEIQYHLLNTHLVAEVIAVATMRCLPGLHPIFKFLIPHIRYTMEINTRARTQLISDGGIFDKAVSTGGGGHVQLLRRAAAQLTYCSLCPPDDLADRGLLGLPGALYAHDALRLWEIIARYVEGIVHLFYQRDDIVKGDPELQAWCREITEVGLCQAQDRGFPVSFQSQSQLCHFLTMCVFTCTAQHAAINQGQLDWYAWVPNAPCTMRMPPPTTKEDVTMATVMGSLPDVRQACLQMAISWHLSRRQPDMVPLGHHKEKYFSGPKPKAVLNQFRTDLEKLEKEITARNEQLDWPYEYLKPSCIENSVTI
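Purified human 12hLO at 150 nM in 25 mM Hepes, 0.01% Triton X-100, pH 7.0, preincubated 15 min at room temperature with compound. Reaction started with 40 uM arachidonic acid, 30 min at room temperature. Hydroperoxide measured by Fe-xylenol orange, 573/405 nm absorbance ratio.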
Hits are given with their value; - = inactive; ? = inconclusive; . = no result given; ! = not confirmed by another sample. Rows were chosen to be rich in hits. Some 2.7% of all compounds tested hit in one or more screens of this group. The call rests on the fitted dose curve; in most records, active means well fitted curve in the direction sought with a large enough effect; inconclusive means small, poorly fitted or top-dose-only effect, or another doubt; inactive means no such curve, though single readings can be large; an effect the other way counts as inactive or inconclusive.

SMILES	TGFb inhibitor	S2 tox	ATXN2 expr inh	HepG2 viability	ALOX12 inh
CN1CCN(c2ccc(Nc3nccc4[nH]c(-c5cccnc5)cc34)cc2)CC1	.	.	.	.	-
COC[C@@H]1CN(S(=O)(=O)c2cccc(C)c2)C[C@H]1c1nc(C)no1	.	.	.	.	44.7µM
NC(Cc1ccc(C(F)(F)F)cc1)c1csc(Nc2ccc(C(=O)c3ccccc3)cc2)n1 (centres undefined)	?	-	31.6µM	22.4µM	?
Clc1cccc(Cl)c1COc1cccc(-n2cnnn2)c1	.	.	.	.	-
Cn1c(=O)[nH]c(=O)c2c1nc(SCC(=O)Nc1ccccc1)n2Cc1ccccc1Cl	.	.	.	.	-
OCc1cc(-c2ccccc2)n[nH]1	.	.	.	.	-
COc1cc(C(c2c(C(=O)O)[nH]c3ccccc23)c2c(C(=O)O)[nH]c3ccccc23)ccc1OCc1ccccc1	-	-	-	-	28µM
Cc1ccc(C)c(NC(=O)C(Sc2ccccc2)c2ccccc2)c1 (centres undefined)	.	.	.	.	-
Cn1cccc1CN1CCC(N2C(=O)C(OCC3CC3)C23CCCCC3)CC1 (centres undefined)	.	.	.	.	-
Nc1ccc(N2CCN(CCCCN3C(=O)C4CCCN4C3=O)CC2)cc1 (centres undefined)	-	17.8µM	-	-	-
COc1ccc2oc(C(=O)Nc3ccc(S(=O)(=O)N(C)C4CCN(C)CC4)cc3)c(C)c2c1	?	?	?	13µM	-
Cc1ccc(OCCN2CCC2(C)C(=O)NCc2ccc(C(F)(F)F)cc2)cc1 (centres undefined)	13µM	-	-	-	?
CSc1ccc(-c2nc(CN(C)Cc3cnccn3)c(C)o2)cc1	.	.	.	.	-
Cc1ccc(CN2C[C@@H](CO)[C@H](c3nc(C)no3)C2)cc1	.	.	.	.	-
COc1ccc(-n2c3c(c(=O)[nH]c2=O)CN(C2CCCC2)CN3)cc1Cl	.	.	.	.	-
O=[N+]([O-])c1cc(NS(=O)(=O)c2ccc(Br)s2)c(F)cc1F	.	.	.	.	-
CC(C)c1ccc(Nc2nnns2)cc1	-	-	-	-	?
CCN(CC)S(=O)(=O)c1cc(C)c(C)c(NS(=O)(=O)/C=C/c2ccccc2)c1	.	.	.	.	-
O=C(CCc1c[nH]c2ccccc12)OCC(=O)N1CCCC1=O	.	.	.	.	-
Cc1ccc(C(=O)Nc2ccc3c(c2)OCCO3)c(C)c1	-	-	5µM	-	-
COc1ccc(C(=O)C(CN2CCCC2)c2ccccc2)cc1 (centres undefined)	11µM	.	?	32µM	-
O=C(N/N=C/c1ccccn1)c1sc2ccccc2c1Cl	?	?	.	-	-
CC(C)CC(=O)Nc1ccc(-c2csc(N)n2)cc1	.	.	.	.	-
Cc1nc([N+](=O)[O-])c(Sc2nc3ccc([N+](=O)[O-])cc3[nH]2)n1Cc1ccccc1	-	?	-	10µM	-
Cc1ccc(Nc2c(-c3ccccn3)nc3cc(C)ccn23)cc1	?	?	3.5µM	-	?
SMILES	TGFb inhibitor	S2 tox	ATXN2 expr inh	HepG2 viability	ALOX12 inh
C[C@H](NC(=O)c1ccc2nc(-n3cccc3)sc2c1)C(=O)NCc1ccco1	.	.	.	.	-
O=C1c2ccccc2C(c2ccc(NC(=O)C(c3ccccc3)c3ccccc3)cc2)(c2ccc(NC(=O)C(c3ccccc3)c3ccccc3)cc2)c2ccccc21	.	.	.	.	-
CSC1=N/C(=C\c2ccc(-c3ccc(Cl)cc3)o2)C(=O)S1	.	.	.	.	25µM
Cc1cccc(NS(=O)(=O)c2ccc(NC(=O)CN(c3cc([N+](=O)[O-])ccc3C)S(C)(=O)=O)cc2)c1	15.8µM	?	?	-	?
O=C(CCc1ccccc1)N1CCC2(CC1)NC(=O)N(c1ccccc1)N2	.	.	.	.	2.24µM
Cn1nc(-c2ccccn2)nc2c(=O)n(C)c(=O)nc1-2	2.24µM	.	?	2.82µM	?
Cc1ccc(Cn2cccc2/C=N/NC(=S)Nc2ccc(C)cc2)cc1	-	-	-	-	45µM
O=C(CCN1CCC(c2ccccc2)C1)c1ccc2ccccc2c1 (centres undefined)	.	.	.	.	15.8µM
Cc1ccc(S(=O)(=O)NC(=O)c2ccc(-c3ccc(C)c4ccccc34)o2)cc1	-	-	-	-	35µM
O=C(NC(Cc1ccccc1)C(=O)N1CCN(c2ncccn2)CC1)c1ccco1 (centres undefined)	.	.	.	.	-
CCCc1c(-c2ccccc2)ncn1Cc1ccccc1OC	.	?	-	.	-
COc1ccc(OCc2cccc(C(=O)Nc3cc(C)on3)c2)cc1	?	-	2.2µM	-	-
C/C(=N\NC(=O)c1cc2ccccc2cc1O)c1ccccn1	-	-	?	-	-
COc1cc(Cl)cc(/C=N\NC(=O)c2ccc3c(c2)OCO3)c1O	11µM	.	.	-	?
Cc1ccc(-n2cc(CN3CCC(CO)(Cc4ccccc4)CC3)cn2)cc1	.	.	.	.	-
COc1ccccc1NS(=O)(=O)c1cccc(C(=O)N/N=C/c2ccc([N+](=O)[O-])o2)c1	7.1µM	?	?	-	-
Cc1csc(CNc2ncnc3ccc(-c4ccc5c(c4)OCO5)cc23)c1	-	-	-	-	?
NC(=NCCCCCCN=C(N)/N=C(\N)Nc1ccc(Cl)cc1)/N=C(\N)Nc1ccc(Cl)cc1	?	32µM!	20µM!	-	32µM!
Cc1cccc(C(=O)NC(=S)NNC(=O)COc2ccc(Cl)cc2)c1	-	-	-	-	35.5µM
COC(=O)N/N=C/c1ccc([N+](=O)[O-])o1	-	-	-	-	-
COc1nc(Cl)cn(-c2ccc(C)cc2)c1=O	-	?	-	-	-
Nc1ccccc1SC(CC(=O)c1ccccc1)c1ccccc1 (centres undefined)	?	?	.	-	.
O=C(CCCc1ccccc1)c1ccc2c(c1)OCCO2	-	-	10µM	-	-
COC(=O)c1ccc2nc(-c3ccc(C)cc3)c(Cc3ccsc3)n2c1	-	?	-	-	40µM
Cc1cc(C(=O)Nc2sc3c(c2C#N)CCCC3)no1	-	-	-	-	35.5µM
SMILES	TGFb inhibitor	S2 tox	ATXN2 expr inh	HepG2 viability	ALOX12 inh
N#C/C(=C\c1ccc(OCc2ccc(C(=O)O)cc2)cc1)C(=O)N1CCOCC1	-	-	8.91µM	-	-
OC(CN1CCNCC1)Cn1c2ccc(Br)cc2c2cc(Br)ccc21 (centres undefined)	.	.	.	.	28µM
C=CCOC(=O)C(=O)/C=C/c1csc2ccccc12	-	-	-	-	?
Cc1nn(C)c(C)c1CNCc1ccnc(N2CCOCC2)c1	.	.	.	.	11µM
COc1ccc(O)c(/C=N/n2c(-c3ccco3)csc2=Nc2cccnc2)c1	?	-	-	-	-
O=C(COc1ccccc1)N1CCC2(CC1)NC(=O)N(c1cccc(F)c1)N2	.	.	.	.	2.82µM
CCOC(=O)c1cc(-c2csc(-c3cccc(Cl)c3)n2)on1	-	-	-	-	?
COc1ccc(C2C=C3CNS(=O)(=O)C3CC2OC(=O)c2cccs2)cc1 (centres undefined)	?	.	.	-	.
